# Assay results from paper PMC5540273 (PLoS ONE, 2017).
# Tested on: RIPK1
# Settings: concentration: 1 μM,replicates: in singlicate; n = 1
# 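Further: KINOMEscan kinase panel screen.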
row,Structure (SMILES),%Inh [%]
1,CC(C)c1nc(-c2cccc(NS(=O)(=O)c3ccccc3)c2)c(-c2ccnc(Nc3ccc4c(c3)CN(C)CC4)n2)s1 [GSK1649598],0
2,C[C@@H](Oc1cc(-n2cnc3cc(-c4cnn(C)c4)ccc32)sc1C(N)=O)c1ccccc1Cl [GSK580432],39
3,CCn1c(-c2nonc2N)nc2cncc(CNC3CCNCC3)c21.Cl [SB-747651],0
4,CN1CCN(CCCNc2nccc(-c3c(-c4ccc(F)cc4)nn4cc(C(N)=O)ccc34)n2)CC1 [GW622475],10
5,Cc1ccc(C(=O)Nc2ccc(Oc3ccc4nc(NC(=O)C5CC5)cn4c3)c(F)c2)c(=O)n1-c1ccccc1,99.9
6,CC(=O)Nc1ccc(-c2cc3ncnc(SCC(=O)O)c3s2)cc1,0
7,Cn1ccc2ncnc(Oc3ccc(NC(=O)Nc4ccnc(C(F)(F)F)c4)c(Cl)c3)c21,0
8,NC(=O)c1ccc(-c2cc3ncnc(SCC(=O)O)c3s2)cc1,0
9,CN(c1ccc2c(c1)nc(NCc1ccc(F)cc1)n2C)c1ccnc(Nc2ccc(CS(C)(=O)=O)cc2)n1.Cl [GW813244],99.8
10,FC(F)(F)c1cc(Br)cc(Nc2nccc(-c3cnn4ncccc34)n2)c1 [GW810578],4
11,Cn1ccc2ncnc(Oc3ccc(NC(=O)Nc4cccc(C(F)(F)F)c4)c(F)c3)c21,23
12,CCCC(=O)Nc1n[nH]c2ncccc12 [SB-601436],0
13,CN(c1ccccc1CNc1nc(Nc2ccc3c(c2)CC(=O)N3)ncc1C(F)(F)F)S(C)(=O)=O,0
